The values below come from the supplement of paper PMC3334620.

Whole data set: some 33,000 sequences, median “E-score (-0.5 to 0.5)” near -0.017, cut for the highest 2% near 0.3. Shown is part of a subset that was picked to be rich in the highest values.

For this assay, the target named is T1, Sut1 (UniProt P53032).
T1 sequence: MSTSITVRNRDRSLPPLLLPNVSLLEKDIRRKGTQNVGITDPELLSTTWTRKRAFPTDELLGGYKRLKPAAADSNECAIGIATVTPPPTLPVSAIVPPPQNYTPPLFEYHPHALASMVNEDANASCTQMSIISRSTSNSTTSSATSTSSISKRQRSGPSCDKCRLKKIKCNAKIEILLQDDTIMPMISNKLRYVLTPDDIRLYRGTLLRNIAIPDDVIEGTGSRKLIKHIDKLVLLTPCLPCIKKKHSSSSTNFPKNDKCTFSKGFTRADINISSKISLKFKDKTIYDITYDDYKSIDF
Nature of the assay: PBM E-score (8-mer binding enrichment) (E-score (-0.5 to 0.5)); higher = stronger / more preferred TF binding. As to conditions: protein concentration: 200 nM; construct: GST-full length. The gist of the method: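 Bound GST-tagged yeast transcription factors, applied at about 100-200 nM to double-stranded universal all-10-mer Agilent arrays, were detected with fluorescent anti-GST. Scans were normalised with masliner. A modified Wilcoxon-Mann-Whitney statistic, the E-score, was assigned to each ungapped eight-base word pooled with its reverse complement by the Universal PBM Analysis Suite.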
Turning to AGACTCCC, the “PBM E-score” value is -0.319.
The same measure for AGAGTCCC: -0.0834.
As for GAATAGGC, the “PBM E-score” value was -0.0173.
The same measure for TCTAATAA: 0.173; for GACTACGA: 0.0667.
The same measure for ATTTTATG: 0.13; for ACTAGGCC: -0.243.
Regarding GCTGAAGA, the “PBM E-score” value was found to be -0.00656.
The same measure for CTCTAAAG: -0.0246; for AGAACCAT: 0.12; for ACCGGTCT: -0.115.
For TATCGGAA the value was 0.26.
Take ATACAATA: the “PBM E-score” value is 0.299.
For the sequence CAACCCGG, the “PBM E-score” value is -0.157.
The same measure for CGAACTCA: -0.0187; for ATTATTTA: 0.347; for ATCATTAA: 0.305.
Regarding AAATTAAT, the “PBM E-score” value worked out at 0.292.
For AGGGGGTA the value was -0.323.
Take GGTATGAA: the “PBM E-score” value was determined as 0.114.
The same measure for GGGAGCTA: -0.176; for GGAGTATA: 0.311; for AAAACAAT: 0.215.
For CGGAGAAC the value was 0.33; for GTCCGGGA, 0.413; for GACGGAGC, 0.231.
The same measure for CACGGAGG: 0.0312; for CAAACAAA: 0.161.
CATGGCAG: the “PBM E-score” value is -0.108.
For the sequence AGCGGACA, the “PBM E-score” value came out at 0.107.
For AGGATGCG, the “PBM E-score” value is -0.116.
The same measure for ACACCGGC: 0.0168; for CGGACTAG: 0.452; for ATATACAA: 0.256.
Consider TTATAAAA, for which the “PBM E-score” value is 0.314.
For AAGAAATA the value was 0.177; for ATGGGAAA, 0.0371.
For the sequence TACAGCGA, the “PBM E-score” value was -0.145.
Turning to ACGGAGAA, the “PBM E-score” value is 0.362.
The same measure for GCGAACGA: 0.0664; for AGCAGTTC: 0.0132.
For ATTTCGAA the value was 0.313.
As for CACCGGGA, the “PBM E-score” value was determined as -0.0737.
Turning to CATCCGAA, the “PBM E-score” value was 0.151.
Turning to AAATATGT, the “PBM E-score” value was 0.317.
With ATTAATAA, the “PBM E-score” value was 0.265.
The same measure for ATCTCCCG: -0.0416; for ACAAATAC: 0.205; for AATTGCGT: 0.134.
The same measure for CCCGAGGA: -0.118; for GGCTGACC: -0.205; for CGGACTCA: 0.429.
For AGTAATAG the value was 0.063; for TGACTTAA, 0.153; for CACGGAAA, 0.188.
ACACCGGT: the “PBM E-score” value is 0.0191.
AAAGCTCC: the “PBM E-score” value is 0.0815.
For GCTCCGTA the value was 0.291.
For GGTTAATA the value was 0.163; for ACAGTCAA, -0.0644; for ATAAATTA, 0.326.
The same measure for GACACTGA: 0.0506; for CCCCGTAA: 0.0974.
On to GGACATCC, for which the “PBM E-score” value stood at 0.0309.
Turning to AACGGACT, the “PBM E-score” value came to 0.444.
For GAATTGGA the value was 0.0498; for ATCTCCGG, 0.478.
For GACCGGAA the value was 0.179; for CGTTCACA, 0.0405; for GGAGTAGA, 0.318.
For the sequence ACCAACGC, the “PBM E-score” value turned out to be 0.014.
For CCGGACTC the value was 0.476; for CCCCGAAC, 0.0945; for AGATTAAT, 0.222.
Turning to CGACGCTA, the “PBM E-score” value came to -0.089.
For CATAATTC the value was 0.0494; for GCAGAGGA, -0.102.
For TAGTCCAA the value was -0.01; for CATTATTC, 0.231.
Regarding AAGTTACC, the “PBM E-score” value was 0.158.
Consider CTTCGGAC, for which the “PBM E-score” value is 0.405.
The same measure for CGGAAAGA: 0.312.
For ATTTCAGC the value was 0.137.
The same measure for CGCAAACG: -0.00322.
For the sequence GCACCGGC, the “PBM E-score” value is -0.0791.
On to ACGTGGTG, for which the “PBM E-score” value was determined as -0.133.
For TGTATAAA the value was 0.157.
The same measure for GGCTAATA: 0.17.
The same measure for CAGAGTCC: 0.17; for GTCGGACA: 0.271.
In the case of CACCGAAA, the “PBM E-score” value is 0.137.
With GTGCTACA, the “PBM E-score” value amounted to -0.0297.
For AAATATAC the value was 0.217; for TATGCTGA, 0.175.
